Data taken from PubChem BioAssay (NCATS).
Records with an inconclusive call do not appear. The list shows a part of the results. The source made the active and inactive calls. The call rests on the fitted dose curve; in most records, active means well fitted curve in the direction sought with a large enough effect; inconclusive means small, poorly fitted or top-dose-only effect, or another doubt; inactive means no such curve, though single readings can be large; an effect the other way counts as inactive or inconclusive.

Legend:
[1] = biological target: Rap guanine nucleotide exchange factor 3 (Homo sapiens) (UniProt O95398); assay: Confirmatory qHTS for agonist of cAMP-regulated guanine nucleotide exchange factor 3 (EPAC1) (AID 1645881); further: nearly all actives have a fitted effect of over 75% in size; further: potency means the concentration at half of the fitted maximal effect;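 on activation: EPAC1 catalysed release of BODIPY-GDP from Rap1B seen as fluorescence loss; 100% = effect of cAMP agonist control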
Sequence of Rap guanine nucleotide exchange factor 3 (Homo sapiens) (O95398 whole entry, looked up): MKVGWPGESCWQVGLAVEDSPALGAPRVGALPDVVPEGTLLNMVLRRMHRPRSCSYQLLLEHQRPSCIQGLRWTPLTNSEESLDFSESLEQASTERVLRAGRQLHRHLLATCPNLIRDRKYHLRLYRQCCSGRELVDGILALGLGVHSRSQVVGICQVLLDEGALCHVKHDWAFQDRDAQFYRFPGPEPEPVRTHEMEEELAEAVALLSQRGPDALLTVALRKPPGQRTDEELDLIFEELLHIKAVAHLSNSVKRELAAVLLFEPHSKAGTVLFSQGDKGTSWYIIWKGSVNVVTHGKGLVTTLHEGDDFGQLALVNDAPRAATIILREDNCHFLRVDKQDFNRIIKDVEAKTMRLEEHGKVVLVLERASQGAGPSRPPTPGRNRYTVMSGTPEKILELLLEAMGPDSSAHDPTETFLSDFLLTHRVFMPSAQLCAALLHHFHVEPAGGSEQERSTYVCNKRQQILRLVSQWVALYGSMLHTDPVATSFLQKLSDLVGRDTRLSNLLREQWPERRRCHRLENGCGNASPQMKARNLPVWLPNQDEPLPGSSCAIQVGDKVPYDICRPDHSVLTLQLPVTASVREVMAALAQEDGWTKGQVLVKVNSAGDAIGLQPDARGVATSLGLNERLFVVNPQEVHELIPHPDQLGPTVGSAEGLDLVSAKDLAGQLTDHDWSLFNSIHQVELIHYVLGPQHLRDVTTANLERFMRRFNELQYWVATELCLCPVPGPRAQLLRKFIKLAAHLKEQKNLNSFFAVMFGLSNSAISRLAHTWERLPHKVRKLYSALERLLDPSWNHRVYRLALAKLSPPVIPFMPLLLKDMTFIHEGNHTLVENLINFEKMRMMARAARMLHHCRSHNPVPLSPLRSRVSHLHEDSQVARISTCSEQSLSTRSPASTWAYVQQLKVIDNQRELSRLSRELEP

[2] = biological target: Rap guanine nucleotide exchange factor 4 (Homo sapiens) (UniProt Q8WZA2); assay: Confirmatory qHTS for agonist of cAMP-regulated guanine nucleotide exchange factor 4 (EPAC2) (AID 1645884);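 further: nucleotide exchange releases bodipy-GDP from Rap1 and this lowers its fluorescence; nearly all actives have a fitted effect of over 65% in size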; further: potency means the concentration at half of the fitted maximal effect; on activation: on the % scale 0 is the no-effect control and ±100 the full control effect
Sequence of Rap guanine nucleotide exchange factor 4 (Homo sapiens) (Q8WZA2 whole entry, looked up): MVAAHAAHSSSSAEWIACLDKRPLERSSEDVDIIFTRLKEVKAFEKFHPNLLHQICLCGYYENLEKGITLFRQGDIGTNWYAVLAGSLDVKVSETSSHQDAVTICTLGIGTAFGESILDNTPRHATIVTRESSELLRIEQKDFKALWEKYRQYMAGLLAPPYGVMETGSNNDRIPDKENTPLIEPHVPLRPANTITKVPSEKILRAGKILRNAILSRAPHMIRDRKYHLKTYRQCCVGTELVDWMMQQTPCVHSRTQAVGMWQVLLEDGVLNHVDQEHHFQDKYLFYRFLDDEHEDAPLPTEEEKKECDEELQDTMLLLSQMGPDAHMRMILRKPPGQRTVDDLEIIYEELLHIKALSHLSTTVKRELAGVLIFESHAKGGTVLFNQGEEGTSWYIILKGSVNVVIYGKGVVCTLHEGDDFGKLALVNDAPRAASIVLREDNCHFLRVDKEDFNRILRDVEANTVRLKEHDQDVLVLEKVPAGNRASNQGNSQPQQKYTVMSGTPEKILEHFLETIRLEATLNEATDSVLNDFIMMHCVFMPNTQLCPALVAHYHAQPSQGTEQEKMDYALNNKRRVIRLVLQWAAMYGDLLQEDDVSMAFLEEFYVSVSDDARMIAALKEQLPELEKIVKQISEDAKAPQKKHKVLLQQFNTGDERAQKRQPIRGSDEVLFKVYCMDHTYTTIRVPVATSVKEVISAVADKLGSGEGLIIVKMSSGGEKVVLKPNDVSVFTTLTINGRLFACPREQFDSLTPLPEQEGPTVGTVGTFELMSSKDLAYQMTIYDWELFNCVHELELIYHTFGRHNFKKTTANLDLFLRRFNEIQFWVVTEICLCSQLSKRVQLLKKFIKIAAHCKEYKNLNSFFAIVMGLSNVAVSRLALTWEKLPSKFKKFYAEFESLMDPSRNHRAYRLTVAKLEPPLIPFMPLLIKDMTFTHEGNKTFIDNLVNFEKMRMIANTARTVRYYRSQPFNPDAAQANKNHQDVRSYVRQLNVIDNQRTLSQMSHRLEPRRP

[3] = biological target: Rap guanine nucleotide exchange factor 3 (Homo sapiens) (UniProt O95398); assay: Counterscreen qHTS for antagonist of cAMP-regulated guanine nucleotide exchange factor 3 (EPAC1) (AID 1645888);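 further: fluorescence loss as bound BODIPY-GDP is released from Rap1B; % of control where 0% means no effect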
Outline: (§1)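 Rap1B-BODIPY-GDP 250 nM + GDP 50 uM; cpds 7-pt, final 9.74 nM–152 uM (activator mode) or from 7.32 nM upwards (inhibitor mode); RT; FI 480/540 nm at 5 and 30 min, then ± cAMP, reread.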

[4] = biological target: Rap guanine nucleotide exchange factor 3 (Homo sapiens) (UniProt O95398); assay: Counterscreen qHTS for agonist of cAMP-regulated guanine nucleotide exchange factor 3 (EPAC1) (AID 1645889); further: nearly all actives have a fitted effect of over 40% in size; further: potency means the concentration at half of the fitted maximal effect; on activation: % of control where 0% means no effect
Outline: as §1

[5] = qHTS Assay for Inhibitors of Fructose-1,6-bisphosphate Aldolase from Giardia Lamblia: Giardia lamblia growth inhibition (AID 2785); further: on the % scale 0 is the no-effect control and ±100 the full control effect; nearly all actives have a fitted effect of over 70% in size
Outline: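 Whole-parasite growth test: Giardia WB trophozoites in TYI-S-33 (pH 7.0), 100 per well, incubated 48 h at 37C with compound. ATP content was read by ATPlite luminescence.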

[6] = qHTS Assay for Inhibitors of Fructose-1,6-bisphosphate Aldolase from Giardia Lamblia: Mammalian cellular toxicity (AID 2786);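 further: compound exposure lasted 48 h before reading; on the % scale 0 is the no-effect control and ±100 the full control effect; nearly all actives have a fitted effect of over 60% in size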
Outline: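 Mammalian cytotoxicity surrogate: Chinese hamster ovary cells exposed to compound for 48 h at 37 °C. Cellular ATP then measured with ATPlite reagent, 20 min incubation.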

[7] = biological target: Tyrosyl-DNA phosphodiesterase 1 (Homo sapiens) (UniProt Q9NUW8); assay: Confirmation Assay for Inhibitors of Tyrosyl-DNA Phosphodiesterase (TDP1) (AID 489007); conditions: recombinant human TDP1 enzymatic activity, dose-response; further: potency means the concentration at half of the fitted maximal effect; nearly all actives have a fitted effect of over 40% in size
Sequence of Tyrosyl-DNA phosphodiesterase 1 (Homo sapiens) (Q9NUW8 whole entry, looked up): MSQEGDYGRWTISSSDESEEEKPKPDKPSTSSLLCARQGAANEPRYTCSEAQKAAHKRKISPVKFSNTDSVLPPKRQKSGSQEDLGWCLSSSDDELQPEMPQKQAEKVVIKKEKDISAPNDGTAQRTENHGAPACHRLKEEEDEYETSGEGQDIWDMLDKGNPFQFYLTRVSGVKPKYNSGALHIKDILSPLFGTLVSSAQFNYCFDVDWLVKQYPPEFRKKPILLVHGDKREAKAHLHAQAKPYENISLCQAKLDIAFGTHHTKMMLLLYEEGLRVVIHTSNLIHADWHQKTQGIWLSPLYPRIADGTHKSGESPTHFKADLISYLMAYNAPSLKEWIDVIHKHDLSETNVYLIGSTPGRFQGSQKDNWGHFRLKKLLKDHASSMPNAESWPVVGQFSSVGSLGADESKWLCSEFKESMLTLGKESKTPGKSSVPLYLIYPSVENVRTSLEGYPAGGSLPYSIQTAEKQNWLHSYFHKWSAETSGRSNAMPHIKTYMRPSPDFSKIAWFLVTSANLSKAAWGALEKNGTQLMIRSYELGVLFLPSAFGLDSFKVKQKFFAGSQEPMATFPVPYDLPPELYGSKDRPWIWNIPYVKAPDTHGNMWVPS
Outline: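 Confirmation of primary-screen follow-ups in a qHTS format. Substrate cleavage by Tdp1 (1 nM) of a 3'-phosphotyrosine-FITC, 5'-biotin oligo (15 nM) was monitored as decreased AlphaScreen signal after a 5 min room-temperature reaction.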

[8] = biological target: Tumor susceptibility gene 101 protein (Homo sapiens) (UniProt Q99816); assay: qHTS Assay for Iinhibitors of HIV-1 Budding by Blocking the Interaction of PTAP/TSG101: Hit Validation (AID 651600); further: potency means the concentration at half of the fitted maximal effect; nearly all actives have a fitted effect of over 70% in size
Sequence of Tumor susceptibility gene 101 protein (Homo sapiens) (Q99816 whole entry, looked up, the tested form may be a part): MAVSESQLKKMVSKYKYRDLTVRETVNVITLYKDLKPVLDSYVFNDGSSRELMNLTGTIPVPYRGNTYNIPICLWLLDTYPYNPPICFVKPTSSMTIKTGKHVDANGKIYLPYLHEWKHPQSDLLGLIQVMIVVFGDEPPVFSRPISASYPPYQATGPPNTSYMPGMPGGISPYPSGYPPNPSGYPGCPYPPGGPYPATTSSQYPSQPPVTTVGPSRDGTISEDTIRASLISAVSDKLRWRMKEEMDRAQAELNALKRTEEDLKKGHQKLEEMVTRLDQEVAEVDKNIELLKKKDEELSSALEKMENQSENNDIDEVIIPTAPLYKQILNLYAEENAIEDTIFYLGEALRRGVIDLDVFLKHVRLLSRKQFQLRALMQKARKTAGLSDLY
Outline: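 Fluorescence polarization binding assay: Tsg101 binding domain (10 uM) mixed with compounds and FITC-labeled PTAP peptide (50 nM) in HEPES pH 7.5, 0.15 M NaCl, 0.01% Tween 20, EDTA, TCEP; 20 min at r.t.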

[9] = biological target: Phosphoglycerate kinase, glycosomal (Trypanosoma brucei brucei) (UniProt P07378); assay: qHTS for inhibitors of Phosphogylcerate Kinase: Hit Validation Screen (AID 686980); conditions: TbPGK coupled GAPDH assay, Kinase-Glo luminescence; further: potency means the concentration at half of the fitted maximal effect; nearly all actives have a fitted effect of over 65% in size
Sequence of Phosphoglycerate kinase, glycosomal (Trypanosoma brucei brucei) (P07378 whole entry, looked up): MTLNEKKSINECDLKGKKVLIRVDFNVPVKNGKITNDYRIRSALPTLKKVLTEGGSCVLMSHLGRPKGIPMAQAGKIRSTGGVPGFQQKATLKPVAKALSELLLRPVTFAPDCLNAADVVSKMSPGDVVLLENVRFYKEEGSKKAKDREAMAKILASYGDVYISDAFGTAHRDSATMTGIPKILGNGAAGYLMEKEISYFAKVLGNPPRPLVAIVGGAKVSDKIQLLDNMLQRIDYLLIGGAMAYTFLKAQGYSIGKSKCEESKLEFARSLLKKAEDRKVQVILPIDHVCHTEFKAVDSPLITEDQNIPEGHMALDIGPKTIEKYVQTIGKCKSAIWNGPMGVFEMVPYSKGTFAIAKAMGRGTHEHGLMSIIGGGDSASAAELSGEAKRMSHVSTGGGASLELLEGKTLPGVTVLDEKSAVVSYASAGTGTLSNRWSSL
Outline: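 Luminescent ATP detection (Kinase-Glo Plus) follows a 60-minute room-temperature incubation, with wells lacking PGK as controls. Buffer: 100 mM TEA (pH 7.6), 5 mM MgCl2, 0.01% Tween-20. Coupling enzyme GAPDH (100 nM final) supplies unstable 1,3-BPG in-well.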

[10] = biological target: DNA polymerase iota (Homo sapiens) (UniProt Q9UNA4); assay: qHTS for Inhibitors of Polymerase Iota: Confirmatory Assay for Cherry-picked Compounds (AID 720496); conditions: Pol iota primer extension, TAMRA/BHQ fluorescence; further: potency means the concentration at half of the fitted maximal effect
Sequence of DNA polymerase iota (Homo sapiens) (Q9UNA4 whole entry, looked up): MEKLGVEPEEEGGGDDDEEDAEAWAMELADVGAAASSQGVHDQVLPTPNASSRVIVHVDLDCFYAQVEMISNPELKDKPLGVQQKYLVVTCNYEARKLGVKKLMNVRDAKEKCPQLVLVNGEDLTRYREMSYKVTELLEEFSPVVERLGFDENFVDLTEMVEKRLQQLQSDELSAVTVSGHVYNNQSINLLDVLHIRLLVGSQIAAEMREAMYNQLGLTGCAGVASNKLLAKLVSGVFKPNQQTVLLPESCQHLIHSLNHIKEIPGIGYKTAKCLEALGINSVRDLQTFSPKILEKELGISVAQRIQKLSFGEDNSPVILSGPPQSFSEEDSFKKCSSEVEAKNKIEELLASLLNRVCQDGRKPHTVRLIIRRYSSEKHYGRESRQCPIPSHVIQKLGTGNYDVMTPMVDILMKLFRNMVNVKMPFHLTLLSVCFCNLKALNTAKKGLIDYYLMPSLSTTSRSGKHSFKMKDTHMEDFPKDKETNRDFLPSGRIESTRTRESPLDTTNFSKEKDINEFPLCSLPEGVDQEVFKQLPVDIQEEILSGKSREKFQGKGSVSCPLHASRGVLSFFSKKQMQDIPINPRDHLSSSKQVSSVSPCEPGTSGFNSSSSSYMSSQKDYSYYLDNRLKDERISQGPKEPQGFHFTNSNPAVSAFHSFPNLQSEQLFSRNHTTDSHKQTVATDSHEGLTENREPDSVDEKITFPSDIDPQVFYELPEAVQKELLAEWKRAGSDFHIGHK
Outline: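 Recombinant human Pol iota (10 nM) was preincubated with compound for 15 min at room temperature, then 50 nM final primer/template substrate was added; the substrate carried a TAMRA-labeled reporter strand and a BHQ-2-quenched template. Fluorescence was read at 0 and 10 min.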

[11] = biological target: Flap endonuclease 1 (Homo sapiens) (UniProt P39748); assay: qHTS Assay for the Inhibitors of FEN1: Confirmatory Assay for Cherry-picked Compounds (AID 720498); conditions: FEN1 flap cleavage, TAMRA/BHQ2 fluorogenic DNA substrate; further: potency means the concentration at half of the fitted maximal effect; nearly all actives have a fitted effect of over 60% in size
Sequence of Flap endonuclease 1 (Homo sapiens) (P39748 whole entry, looked up): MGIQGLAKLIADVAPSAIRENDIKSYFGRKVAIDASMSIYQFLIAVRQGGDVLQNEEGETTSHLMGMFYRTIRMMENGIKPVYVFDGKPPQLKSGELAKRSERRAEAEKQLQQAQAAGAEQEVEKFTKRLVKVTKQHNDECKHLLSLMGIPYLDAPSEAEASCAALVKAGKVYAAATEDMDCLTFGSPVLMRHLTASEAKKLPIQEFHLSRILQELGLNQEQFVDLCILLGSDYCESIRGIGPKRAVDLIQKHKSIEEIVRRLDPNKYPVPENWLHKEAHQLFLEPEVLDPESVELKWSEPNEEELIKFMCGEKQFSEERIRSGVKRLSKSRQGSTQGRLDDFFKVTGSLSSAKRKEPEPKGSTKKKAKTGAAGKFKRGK
Outline: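 FEN1 at 10 nM was preincubated with compound for 15 min at room temperature, then 50 nM (final) double-flap DNA substrate was added. TAMRA fluorescence released from the BHQ-2-quenched flap was read at 0 and 15 min (ex 525/em 598 nm).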

[12] = biological target: DNA polymerase eta (Homo sapiens) (UniProt Q9Y253); assay: qHTS for Inhibitors of Polymerase Eta: Confirmatory Assay for Cherry-picked Compounds (AID 720502); conditions: Pol eta primer extension, TAMRA/BHQ fluorescence, 10 min; further: potency means the concentration at half of the fitted maximal effect
Outline: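 Readout: TAMRA dequenching, ex 525/em 598 nm, read at 0 and 10 min. Enzyme: 10 nM human Pol eta, preincubated with compound 15 min RT. Substrate: 50 nM final annealed primer/reporter/template duplex.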

Cc1cc(C)c2c(CN3CCC(C)CC3)cc(=O)oc2c1
inactive: Potency [1] | activation [2] -1.95% [at 17.1 µM, percent relative to cAMP agonist control] | activity change, negative = inhibition [3] 10.9% [at 30.8 µM] | activation [4] 22% [at 30.8 µM]

CC(C)CNC(=O)C1(C)CCCCCN1Cc1ccccc1-c1ccccc1 (centres undefined)
inactive: Potency [1] | Potency [2] | Potency [3] | Potency [4]

Cc1ccc(C2CC(c3cccs3)=NN2C(=O)c2ccco2)o1 (centres undefined)
inactive: Potency [1] | activation [2] 1.82% [at 17.1 µM, percent relative to cAMP agonist control] | activity change, negative = inhibition [3] -15.2% [at 30.8 µM] | activation [4] 16.2% [at 30.8 µM]

O=C(O)c1ccc(COc2ccc3ccccc3c2/C=C2/NC(=O)N(Cc3ccc(F)cc3)C2=O)cc1
inactive: Potency [1] | Potency [2] | Potency [3] | Potency [4]

COc1ccc(S(=O)(=O)Nc2cccc(C)c2C)c2cccnc12
inactive: Potency [1] | Potency [2] | Potency [3] | Potency [4]

O=C(N/N=C/c1ccoc1)c1cc(O)cc(O)c1
inactive: Potency [1] | Potency [2] | Potency [3] | Potency [4]

CCC(C)(C)C1CCc2c(sc(NC(=O)c3ccccc3C(=O)O)c2C#N)C1 (centres undefined)
inactive: Potency [1] | Potency [2] | Potency [3] | Potency [4]

COc1cnc(N(C)C)nc1Sc1cccc(Cl)c1
inactive: Potency [1] | activation [2] 2.02% [at 17.1 µM, percent relative to cAMP agonist control] | activity change, negative = inhibition [3] -24.7% [at 30.8 µM] | activation [4] -4.79% [at 30.8 µM]

CCOC(=O)[C@H]1[C@H]2COc3ccc(C)cc3[C@@H]2N2C(=O)c3cc(F)c(F)cc3NC(=O)[C@@]12C
inactive: Potency [1] | Potency [2] | Potency [3] | Potency [4]

Cc1ccc(C)c(Cn2nc(-c3ccccc3)ccc2=O)c1
inactive: Potency [1] | activation [2] -4.57% [at 17.1 µM, percent relative to cAMP agonist control] | activity change, negative = inhibition [3] 14.9% [at 30.8 µM] | activation [4] 3.62% [at 30.8 µM]

C=CC[C@@H](Cc1ccc(F)cc1)C(=O)OC[C@@H]1CCCN1C(=O)[C@@H](CC=C)CC(=O)N(CCO)Cc1ccccc1
inactive: Potency [1] | Potency [2] | Potency [3] | Potency [4]

COc1ccccc1/C=C/C=c1\sc2nc(=O)c(Cc3ccccc3)nn2c1=O
inactive: Potency [1] | Potency [2] | Potency [3] | Potency [4]

CCCc1[nH]c2ccc(C#N)cc2c1CCC
inactive: Potency [1] | Potency [2] | Potency [3] | Potency [4]

Cc1ccc2c(CC(=O)OCc3cc(=O)n4c(n3)sc3ccccc34)coc2c1
inactive: Potency [1] | Potency [2] | Potency [3] | Potency [4]

CCOC(=O)C1=C(N)Oc2ccc3ccccc3c2C1c1ccc(O)cc1 (centres undefined)
inactive: Potency [1] | Potency [2] | Potency [3] | Potency [4]

COc1ccc(-c2nc(CCNS(=O)(=O)c3ccc4c(c3)OCCO4)cs2)cc1
inactive: Potency [1] | Potency [2] | Potency [3] | Potency [4]

O=C(O)CSc1nnc(COc2cccc3ccccc23)n1Cc1ccccc1
inactive: Potency [1] | Potency [2] | Potency [3] | Potency [4]

Nc1ccc2nc3c(=O)[nH]c(=S)[nH]c3nc2c1
inactive: outcome [5] | outcome [6] | Potency [3]
active: Potency [7] 39.8 µM | Potency [8] 18.3 µM | Potency [9] 16.3 µM | Potency [10] 33.6 µM | Potency [11] 67.5 µM | Potency [12] 19 µM | Potency [1] 79.4 µM | Potency [2] 100 µM | Potency [4] 44.7 µM

CC(C)OP(=O)(OC(C)C)C1(NS(=O)(=O)c2ccc(Cl)cc2)C=C(Cl)C(=O)C(Cl)=C1
inactive: Potency [1] | activation [2] -0.932% [at 17.1 µM, percent relative to cAMP agonist control] | activity change, negative = inhibition [3] -5.74% [at 30.8 µM] | activation [4] 22.3% [at 30.8 µM]

N=C1S/C(=C\c2ccco2)C(=O)N1c1ccc2c(c1)OCO2
inactive: Potency [1] | Potency [2] | Potency [3] | Potency [4]

C=C1SC(Nc2c(C)cccc2C)=NC12CCCCC2
inactive: Potency [1] | Potency [2] | Potency [3] | Potency [4]

Cc1ccc(Nc2c([N+](=O)[O-])c(=O)oc3ccccc23)cc1C
inactive: Potency [1] | Potency [2] | Potency [3] | Potency [4]

Cc1ccccc1-c1ccc(CN2C(C(C)C)C(=O)N(Cc3cn(CCC4OCCO4)nn3)CCS2(=O)=O)cc1 (centres undefined)
inactive: Potency [1] | Potency [2] | Potency [3] | Potency [4]

Cc1cc2c(N)cccc2nn1
inactive: Potency [1] | Potency [2] | Potency [3] | Potency [4]

CCc1c(C2(O)CCCCC2)[nH]c2c(C(=O)OC)cc(Cl)cc12
inactive: Potency [1] | Potency [2] | Potency [3] | Potency [4]

CCOc1cnc(-c2c(-c3ccccc3Cl)noc2C)o1
inactive: Potency [1] | Potency [2] | Potency [3] | Potency [4]

CCC(=C(c1ccc(OC)cc1)c1ccc(OC)cc1)c1cn(CC(O)CN(CCO)CCO)c2ccccc12 (centres undefined)
inactive: Potency [1] | Potency [2] | Potency [3] | Potency [4]

Cc1cccc(NC(=S)N2CCN(S(=O)(=O)c3cccc(F)c3)CC2)c1
inactive: Potency [1] | Potency [2] | Potency [3] | Potency [4]

CC(C)CCNC(=O)c1cnn2c(C(F)(F)F)cc(-c3ccco3)nc12
inactive: Potency [1] | Potency [2] | Potency [3] | Potency [4]

O=C(c1ccccc1)c1cccc2ccccc12
inactive: Potency [1] | activation [2] 6.02% [at 17.1 µM, percent relative to cAMP agonist control] | activity change, negative = inhibition [3] -2.88% [at 30.8 µM] | activation [4] 19% [at 30.8 µM]

CCCN(CCC)Cc1cc(=O)oc2cc(OC)ccc12
inactive: Potency [1] | Potency [2] | Potency [3] | Potency [4]

COc1cccc(C(=O)Oc2ccc(/C=N/Nc3ccc(C(=O)O)cc3)cc2OC)c1
inactive: Potency [1] | Potency [2] | Potency [3] | Potency [4]

O=C(Nc1nc2ccccc2c(=O)s1)c1ccc(F)cc1Cl
inactive: Potency [1] | Potency [2] | Potency [3] | Potency [4]

CCc1ccc(S(=O)(=O)Nc2cc(SCC(=O)O)c(O)c3ccccc23)cc1
active: Potency [4] 14.1 µM
inactive: Potency [1] | Potency [2] | Potency [3]

CCCCCN(C(=O)CCC(=O)OCC(=O)N1CCC(C)CC1)c1c(N)n(CCCC)c(=O)[nH]c1=O
inactive: Potency [1] | Potency [2] | Potency [3] | Potency [4]

O=S(=O)(Nc1ccccc1N1CCCC1)c1ccccc1C(F)(F)F
inactive: Potency [1] | Potency [2] | Potency [3] | Potency [4]

O=C(CC1C[C@H](C(=O)N2CCCCC2)[C@@]2(CCc3ccccc3)c3[nH]c4ccccc4c3CCN2C1=O)NCCCn1ccnc1 (some centres undefined)
inactive: Potency [1] | Potency [2] | Potency [3] | Potency [4]

CCOc1cc(C)c(-c2onc(C(F)(F)F)c2-c2csc(C)n2)c(O)c1
inactive: Potency [1] | Potency [2] | Potency [3] | Potency [4]

O=C(CSc1n[nH]c(=O)[nH]c1=O)Nc1ccc2c(c1)C(=O)c1ccccc1C2=O
inactive: Potency [1] | Potency [2] | Potency [3] | Potency [4]
